Bioassay records: PubChem BioAssay, several laboratories
The list is not random: actives were taken first. Their share in the collection is about 3.6%.
3CLpro inhibitor: SARS-CoV 3CLpro protease inhibition; actives 0.14% (n = 290,000); recombinant SARS-CoV 3CLpro, quenched FRET peptide cleavage; P0C6X7; AID 1706; inhibition, % at 6 µM; in the data active means inhibition above about 12%
BJeLR viability: BJeLR cell viability loss. inhibition, % (no concentration beside the values). actives 0.17% (n = 300,000). BJeLR (HRASV12) viability, CellTiter-Glo ATP luminescence, 48 h; in the data active means inhibition above about 50%; inconclusive means no clear call, values can overlap the other calls
BoNT-F LC inh: BoNT F light chain protease inhibition. actives 0.22% (n = 360,000). Multiplex microsphere protease cleavage assay, flow cytometry. AID 588497. inhibition, % at 10 µM; in the data active means inhibition above about 35%, passing the limit was not always enough; inconclusive means no clear call, values can overlap the other calls
Anthrax LF inh2: blocks Bacillus anthracis lethal factor protease; P15917; multiplex microsphere protease cleavage assay, LF; inhibition, % at 10 µM; actives 0.12% (n = 360,000); AID 588501
Target sequence (P15917 whole entry, looked up): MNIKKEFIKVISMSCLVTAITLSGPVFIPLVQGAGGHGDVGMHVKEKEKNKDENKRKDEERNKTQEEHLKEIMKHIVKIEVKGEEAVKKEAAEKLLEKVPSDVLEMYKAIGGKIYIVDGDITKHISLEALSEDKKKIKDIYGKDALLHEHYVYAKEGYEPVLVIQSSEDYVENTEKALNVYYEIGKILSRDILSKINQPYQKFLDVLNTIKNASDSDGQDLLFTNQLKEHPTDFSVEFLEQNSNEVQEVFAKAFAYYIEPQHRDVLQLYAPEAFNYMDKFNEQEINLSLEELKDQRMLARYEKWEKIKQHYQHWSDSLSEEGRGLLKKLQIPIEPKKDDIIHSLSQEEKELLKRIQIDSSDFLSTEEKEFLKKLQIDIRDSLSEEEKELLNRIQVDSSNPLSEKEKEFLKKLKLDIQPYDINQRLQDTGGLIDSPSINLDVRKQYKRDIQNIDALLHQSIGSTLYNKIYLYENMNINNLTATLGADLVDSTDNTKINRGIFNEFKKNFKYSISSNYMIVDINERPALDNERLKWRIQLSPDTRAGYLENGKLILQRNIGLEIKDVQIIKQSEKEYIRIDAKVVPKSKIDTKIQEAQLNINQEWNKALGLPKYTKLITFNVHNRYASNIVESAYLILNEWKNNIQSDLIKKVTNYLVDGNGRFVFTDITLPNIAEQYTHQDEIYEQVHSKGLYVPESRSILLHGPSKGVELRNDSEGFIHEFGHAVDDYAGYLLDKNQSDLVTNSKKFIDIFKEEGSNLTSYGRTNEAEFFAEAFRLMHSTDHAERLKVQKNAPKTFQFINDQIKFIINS
Bead autofluor: counter-screen for toxin protease inhibitors: compound fluorescence; compound autofluorescence counterscreen, microsphere flow cytometry; hits give high values; fluorescence intensity (concentration not given with the values); actives 3.1% (n = 360,000); in the data active means fluorescence intensity above about 16000; inconclusive means no clear call, values can overlap the other calls
BoNT A protease: blocks Botulinum neurotoxin A light chain protease; multiplex microsphere protease substrate cleavage, flow cytometry; AID 588499; inhibition, % at 10 µM; actives 0.17% (n = 360,000)
Numbers stand for hits; . = inactive; ? = inconclusive; / = not tested or not shown. Unless noted, no stated cut-off is given here; in the data, active means inhibition above about 30%; inconclusive means no clear call, values can overlap the other calls; inactive means below that.

SMILES	3CLpro inhibitor	BJeLR viability	BoNT-F LC inh	Anthrax LF inh2	Bead autofluor	BoNT A protease
C/C(N)=C(/C#N)C(=O)CSc1nc2cc(Cl)ccc2s1	.	.	.	.	24839	?
COc1ccc(NC(=O)[C@@H]2CCCN2S(=O)(=O)c2ccc(Cl)cc2)cc1	/	/	.	.	.	.
Cc1ccccc1-n1ccnc1SCC(=O)NC1CCCC1	.	.	.	.	.	.
CCOc1ccc(N(CC(=O)NCc2ccccc2Cl)S(=O)(=O)c2c(C)noc2C)cc1	.	.	.	.	.	.
Cc1cc(NC(=O)CSc2nnc3ccccn23)no1	.	.	.	.	17051	.
Cc1cc2nc(C)n(CCCNC(=O)Nc3ccc(C#N)cc3)c2cc1C	.	.	.	.	.	.
Cc1ccc(S(=O)(=O)N(CC(=O)N2CCN(c3ccccc3F)CC2)C2CCCCC2)cc1	.	.	.	.	20732	.
O=C(Nc1nc2ccccc2[nH]1)Nc1ccccc1F	.	.	.	.	.	.
COc1ccc(C(CNC(=O)C(CCSC)NC(=O)c2ccccc2Cl)N2CCCCC2)cc1 (configuration not stated)	/	/	.	.	.	.
CCN(CC)CCOc1ncnc2c1oc1ccccc12	.	.	.	.	19366	?
CCCCOC(=O)Nc1ccc(C(=O)OC)cc1	.	.	.	.	21923	.
CC12C=CC3(CN(Cc4ccccc4)C(=O)C3C1C(=O)NCc1ccco1)O2 (configuration not stated)	.	.	.	.	20657	.
O=C(NCCCN1CCN(Cc2ccccc2)CC1)c1nnc(Cc2c(F)cccc2Cl)o1	.	.	.	.	19523	.
COc1ccc(-c2oc3ncnc(N)c3c2-c2ccccc2)cc1	.	.	.	.	21630	.
CN(C)CCNC(=O)c1cccc(-c2cc(NC=O)c3ncc(-c4cccc(C(F)(F)F)c4)n3c2)c1	/	/	.	.	.	.
CC(=NNC(=S)N1CCCC1)c1ccccn1	/	/	.	.	.	.
COc1cccc(N/C(SC)=C(/C#N)C(N)=O)c1	.	.	.	.	23601	.
O=C(CNC(=O)Cc1ccccc1)NCC(=O)OCc1ccc(C(=O)c2ccccc2)cc1	.	.	.	.	16310	.
COc1ccc(NC2CCCN(C(=O)c3ccc(C)c(N4CCNC4=O)c3)C2)cc1 (configuration not stated)	.	.	.	.	.	.
CC(C)CNC(=O)c1cccc(NC(=O)C(C)C)c1	.	.	.	.	.	.
Cc1cc(/C=C(\C#N)c2nc3ccccc3[nH]2)c(C)n1C	.	.	.	.	.	.
Cc1c(Cl)cccc1Nc1nc(N)nc(CSC(=S)N2CCOCC2)n1	.	.	.	.	.	.
COc1ccccc1NC(=O)CNS(=O)(=O)c1ccccc1	.	.	.	.	21927	?
Fc1ccc(C2CC(c3ccco3)=NN2c2ccccc2)cc1 (configuration not stated)	.	.	.	.	.	.
COc1ccc(-c2cn3cccnc3n2)cc1NC(=O)CC(C)C	.	.	.	.	.	.
SMILES	3CLpro inhibitor	BJeLR viability	BoNT-F LC inh	Anthrax LF inh2	Bead autofluor	BoNT A protease
O=C1C2C3C=CC(C3)C2C(=O)N1c1cccc(N2C(=O)C3C4C=CC(C4)C3C2=O)n1 (configuration not stated)	.	.	.	.	22915	.
O=C(COC(=O)Cn1cnc2ccccc21)Nc1ccc(OC(F)F)cc1	/	/	.	.	.	.
COc1ccccc1N1CCN(C(=O)N2CCOCC2)CC1	.	.	.	.	23262	.
Cc1cc(Br)cn2c(Cc3ccsc3)c(C3CCCCC3)nc12	/	/	.	.	.	.
Cc1ccc(NC(=O)Cc2nnc(SCC(=O)Nc3ccccc3)n2C)cc1	.	.	.	.	.	.
CCOc1ccc(S(=O)(=O)N2CCCCC2)cc1NC(=O)c1ccccc1	/	/	.	.	.	.
O=C(Nc1ccc(Cl)cc1)OCc1cn(-c2ccccc2)nn1	.	.	.	.	.	.
CCC1(CC)Cc2ccccc2-c2nc(NCCO)[nH]c(=O)c21	.	.	.	.	20997	.
Cn1c(-c2ccc3c(c2)OCO3)cnc1NCc1ccc(Cl)cc1	.	.	.	.	21164	.
COc1cccc(NC(=O)CN2C(=O)NC3(CCCCCC3)C2=O)c1	/	/	.	.	.	.
CC1=C(C(=O)Nc2ccc(Cl)cc2)C(c2cccs2)n2nnnc2N1 (configuration not stated)	.	.	.	.	23559	?
CCc1noc(C)c1C(=O)N(C)CC(=O)Nc1cccc(OC)c1	/	/	.	.	.	.
Cc1ccc(OCC(=O)NNC(=O)CCC(=O)NCc2ccccc2)cc1	.	.	.	.	22071	.
CCCCCN(C(=O)CCC(=O)OCc1cccc(C(F)(F)F)c1)c1c(N)n(CCCC)c(=O)[nH]c1=O	.	.	.	.	.	.
COc1cccc(N(C(=O)Cn2nnc(-c3cccs3)n2)C(C(=O)NC2CCCCC2)c2ccncc2)c1 (configuration not stated)	.	.	.	.	.	.
O=C1N=C(N2CCOCC2)S/C1=C1\C(=O)N(Cc2ccccc2)c2ccccc21	.	.	.	.	16736	.
CC1CCCN(CC(=O)Nc2ccc(S(=O)(=O)N3CCCCCC3)cc2)C1 (configuration not stated)	.	.	.	.	16175	.
O=C(CCN1C(=O)/C(=C\c2cccc(Br)c2)SC1=S)NCCCN1CCOCC1	.	85	.	.	.	.
CN1C(=O)c2ccccc2Sc2ccc(C(=O)N3CCC4(CC3)OCCO4)cc21	.	.	.	.	19800	.
COC(=O)c1c(-c2ccccc2)csc1N	.	.	.	.	?	.
CC(=O)Nc1ccc(-c2ccnc3c2CC(C)(C(=O)NCc2ccc(N4CCN(C)CC4)cc2)O3)cc1 (configuration not stated)	/	/	.	.	.	.
O=[N+]([O-])c1cc([N+](=O)[O-])c2oc(-c3ccccc3)c(Br)c2c1O	.	.	.	.	.	.
O=C(CN1C(=O)COc2ccc(Cl)cc21)Nc1ccc2c(c1)OCCO2	.	.	.	.	17358	?
COC(=O)Nc1ccc(OCc2ccccc2)cc1	.	.	.	.	.	.
COc1cc(CCN(C(=O)c2cc3ccccc3[nH]2)C(c2ccccn2)c2nc3ccccc3[nH]2)cc(OC)c1 (configuration not stated)	/	/	.	.	.	.
CCOC(=O)/C(=C/C=C1\Sc2cc(OCC)c(OCC)cc2N1CC)C(C)=O	.	.	43.7	.	23889	.
CCCCCn1c(SCC(=O)OCC)nc2cc(C(=O)N3CCC(C(N)=O)CC3)ccc2c1=O	.	.	.	.	21996	.
O=C(Nn1c(O)c(C=C2N=c3ccccc3=N2)sc1=S)c1ccc(Cl)cc1	.	.	57.5	69.9	.	?
Cc1ccc(N=Cc2nc(/C=C/c3cccc([N+](=O)[O-])c3)oc2O)cc1	.	.	.	.	22530	?
